An excerpt weighted towards active compounds, which were near 6% of everything screened.
D1 agonist: human D1 receptor agonism; P21728; HEK293 T-REx D1 cells, calcium flux, agonist mode; activation, % at 2 µM; hit rate 1% among 360,000; AID 504660; in the data active means activation above about 30%; further: 0% is about no effect
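Agonism was scored from calcium flux recorded over 180 s (1 read/s) after pintool compound addition, following a 10-cycle baseline. Cells were inducible force-coupled HEK293 TREx D1, plated overnight at 30 C and loaded with no-wash calcium dye.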
DRD3 agonist: D3 dopamine receptor (human) agonism; P35462; D3R DiscoveRx beta-arrestin cells, luminescence, 90 min; max activation, %; hit rate 0.58% among 410,000; AID 652048; in the data active means max activation above about 30%; further: 0% is about no effect
Target sequence (P35462 whole entry, looked up): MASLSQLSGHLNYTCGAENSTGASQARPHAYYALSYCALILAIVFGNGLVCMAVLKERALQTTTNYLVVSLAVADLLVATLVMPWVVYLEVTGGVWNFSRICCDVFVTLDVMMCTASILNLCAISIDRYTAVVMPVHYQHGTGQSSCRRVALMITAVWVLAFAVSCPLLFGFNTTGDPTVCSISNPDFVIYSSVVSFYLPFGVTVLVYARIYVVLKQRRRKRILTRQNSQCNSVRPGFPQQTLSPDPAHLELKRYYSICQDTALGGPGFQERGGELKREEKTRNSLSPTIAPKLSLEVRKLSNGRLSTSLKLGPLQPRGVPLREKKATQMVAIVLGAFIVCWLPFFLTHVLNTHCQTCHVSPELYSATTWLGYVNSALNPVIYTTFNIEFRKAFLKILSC
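Cells at 1500/well, incubated overnight, then treated with pinned compounds (dopamine as control) for 90 min at 37 degrees C. DiscoveRx reagent added for 30 - 60 minutes at room temperature; luminescence read.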
D1 antagonist: blocks dopamine activation of the human D1 receptor | HEK293 TREx D1 cells, calcium flux, dopamine EC80; stronger effect = lower value | activity change, negative = inhibition, % at 10 µM | hit rate 3.2% among 360,000 | P21728; in the data active means activity change below about -30%; further: on the % scale 0 is the no-effect control and ±100 the full control effect
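Calcium flux readout: force-coupled, inducible Hek293 Trex D1 line, cells induced overnight at 30 C with tetracycline, dye-loaded 30–90 min at RT. Antagonism scored against EC80 dopamine challenge given 180 s after compound.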
D1 PAM: enhances dopamine response at the human D1 receptor; P21728; HEK293 TREx D1 cells, calcium flux, dopamine EC20 potentiation; potentiation, % at 10 µM; hit rate 0.036% among 360,000; in the data active means potentiation above about 30%; further: 0% is about no effect
D3 antag: antagonists of human D3 dopamine receptor; P35462; D3R cells, DiscoveRx beta-arrestin luminescence, antagonist mode; stronger effect = lower value; max response, negative = inhibition, %; hit rate 2.5% among 360,000; AID 652054; in the data active means max response below about -50%; inconclusive means no clear call, values can overlap the other calls; further: on the % scale 0 is the no-effect control and ±100 the full control effect
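Cells plated overnight at 1500 cells/well, then exposed to library compounds with dopamine controls for 90 minutes at 37 degrees C. DiscoveRx reagent added for 30–60 minutes at room temperature; luminescence read, quantitative HTS format.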
* marks the source's active call; other numbers are inactive results; ? = inconclusive; . = not tested or not shown.

SMILES	D1 agonist	DRD3 agonist	D1 antagonist	D1 PAM	D3 antag
O=S(=O)(NCc1ccc(Cl)cc1)c1ccc2[nH]c3c(c2c1)CCCC3	3	-13	-5	-2	.
COc1ccc(NC(=O)/C(C#N)=C/c2c(C)nn(-c3ccc(F)cc3)c2Cl)cc1OC	1	1	-32*	-17	18
COc1ccc(C(=O)NC2CC3CCCC(C2)N3Cc2ccccc2)c(OC)c1 (centres undefined)	2	-18	-13	-5	-89*
COc1ccccc1C1CCN(Cc2c(C)[nH]c3ccccc23)CC1	15	-18	0	-16	-89*
COc1ccc2c(Sc3ccccc3)c(C(=O)NCCCN3CCCCC3)[nH]c2c1	11	-1	-4	-5	.
Cc1cccc2cc(CN(Cc3ccco3)S(=O)(=O)c3ccc4c(c3)OCCO4)c(=O)[nH]c12	3	-26	-51*	2	10
CCOc1ccc(S(=O)(=O)NCC(c2ccco2)S(=O)(=O)c2cccs2)cc1 (centres undefined)	1	0	.	4	.
Cc1nc(Nc2ccc(Cl)cc2)c2nnn(Cc3ccccc3)c2n1	3	1	36	-1	6
CCOC(=O)c1c(CSCc2ccccc2)oc2ccc(O)c(CN(C)C)c12	36*	1	1	-3	-15
Cc1ccc(C)c(CNC(=O)C2CCCCN2S(=O)(=O)c2ccc(F)cc2)c1 (centres undefined)	44*	-13	-37*	-5	.
CN(C)S(=O)(=O)c1ccc(C(=O)OCC(=O)Nc2cccnc2Cl)cc1	8	2	-33*	3	7
COc1ccc(-c2cc([N+](=O)[O-])ccc2OCC(=O)N(C)CC(=O)Nc2ccc(C)cc2)cc1	6	-8	-18	-5	?
CCn1cc(C(=O)N2CCN(c3ccc(F)cc3)CC2)c(=O)c2cc(S(=O)(=O)N3CCOCC3)ccc21	1	-11	6	1	.
O=C(COC(=O)Cc1c(Cl)cccc1Cl)NCCC1=CCCCC1	35*	4	-3	-1	18
COc1ccc(-n2c(/C=C/c3cccc4ccccc34)nc3ccccc3c2=O)cc1Cl	0	4	-23	-2	.
Cc1nc(C)c(-c2ccc(SCC(=O)Nc3cccc(F)c3)nn2)s1	10	9	-32*	2	36
CSC1=C(C#N)C(=O)NC(c2ccccc2O)S1 (centres undefined)	2	-5	4	2	-7
O=C(NCc1ccc(F)cc1)C1CCN(C(=O)NCc2ccccc2)CC1	-3	1	9	-3	-2
O=C1CCCc2c1[nH]c1ccc(CN3CCCCC3)cc21	2	-78	-4	-10	-54*
O=C(Nc1ccc(C(=O)N2CCCC2)cc1)c1ccccc1	.	12	.	.	23
O=[N+]([O-])c1cc(S(=O)(=O)Nc2ccccc2)ccc1-n1nnc2ccccc21	12	-24	0	0	-61*
CC(NC(=O)Cn1ncc(Cl)c(Cl)c1=O)C12CC3CC(CC(C3)C1)C2 (centres undefined)	-1	-14	-3	-8	-77*
CCc1cc2c(NCC3CCCO3)ncnc2s1 (centres undefined)	5	3	-3	-6	42
CC1(C)CC(=O)C(=Cc2cn(-c3ccccc3)nc2-c2ccc(Cl)cc2)C(=O)C1	60*	-2	-7	-5	-29
O=C(NC1CCCCC1)N1CCC(c2nc3ccccc3[nH]2)CC1	1	-2	-3	-3	11
SMILES	D1 agonist	DRD3 agonist	D1 antagonist	D1 PAM	D3 antag
CCc1nnc(NC(=O)C2CSC3(C)CCC(=O)N23)s1 (centres undefined)	0	0	3	-2	12
CC(C)OC(=O)c1ccccc1C(=O)c1ccc(N)c([N+](=O)[O-])c1	-1	0	-34*	-5	-3
Cc1cc(C)c(S(=O)(=O)NCc2ccc3c(c2)OCO3)c(C)c1	8	4	-36*	-6	20
O=C(CSc1ncnc2ccccc12)c1cccs1	3	4	-54*	-6	-3
O=C(CSCn1nnc2c(=O)[nH]c(Cc3ccc(F)cc3)nc21)Nc1cccc(C(F)(F)F)c1	-1	4	14	0	.
CCOC(=O)[C@H]1[C@H]2COc3ccc(Cl)cc3[C@@H]2N2C(=O)c3cc(F)ccc3NC(=O)[C@@]12C	31*	1	7	4	16
CC(=O)c1ccc(-c2ccc([C@H]3[C@@H]4C=CCC[C@@]4(C)C(=O)N3Cc3ccccc3)c(F)c2)cc1	9	48*	17	0	0
Clc1ccc(-c2csc(NNC3=NCCCCC3)n2)cc1	-1	-1	8	4	-78*
COc1ccccc1N(C)S(=O)(=O)c1ccc(C(=O)Nc2nccs2)cc1	0	-5	-66*	-5	46
CCOc1ccc(NC(=O)CN2CCN(c3ccc(F)cc3)CC2)cc1S(=O)(=O)N1CCCC1	.	1	.	.	-20
Cn1c2c(c(=O)n(C)c1=O)C(C(F)(F)F)(C(F)(F)F)N=C(c1ccccc1Cl)N2	7	-3	.	-2	30
O=C(Nc1ccccc1)C1=C[C@@H](c2csc3ccccc23)C[C@@H](OCc2ccc(CO)cc2)O1	27	-32	19	-1	-51*
O=C(c1cc(=O)c2ccccc2o1)N(Cc1ccccc1)C1CCS(=O)(=O)C1 (centres undefined)	0	0	3	3	2
CC(=O)c1cccc(NC(=O)CN2C(=O)CC(c3ccc(C)cc3C)=Nc3ccccc32)c1	-1	-9	7	0	.
COC(=O)[C@@]1(Sc2ccc(C)cc2)CC(=O)N[C@@H]1c1ccco1	.	1	.	.	7
CCCCn1c(N)c(N(CCOC)C(=O)Cn2c(=O)oc3ccccc32)c(=O)[nH]c1=O	0	95*	0	-4	-5
COC(=O)c1cc(OC)c(OC)cc1NC(=S)NC(=O)c1ccco1	0	1	-38*	-4	-30
CC(C)Oc1ccc(C(=O)NC2CCCCC2)cc1	-1	3	-2	-3	3
COc1cccc(-c2c(C(=O)N/N=C/c3ccncc3)nnn2-c2nonc2N)c1	4	4	7	-6	2
Cc1nn(CC(=O)NCCc2ccc(Cl)cc2)c(=O)c2cc3cc(F)ccc3n12	-1	5	10	-5	.
Cc1ccc2nc(N3C(=O)C(O)=C(C(=O)c4ccc(C)o4)C3c3cccc(O)c3)sc2c1 (centres undefined)	4	0	-35*	-4	-26
CCOCC(=O)Nc1cc(C(F)(F)F)ccc1Oc1cccc(Br)c1	5	-11	3	1	-24
O=C(Nc1cccc(C(=O)N2CCN(c3cccc(Cl)c3)CC2)c1)c1nsc2ccccc12	0	5	-3	0	.
